PI4K2A inh: qHTS for small molecular inhibitors of PI4K2A. purified PI4K2A, ADP-Glo luminescence, 1 h; stronger effect = lower value. activity change, negative = inhibition, % at 76.9 µM. actives 0.13% (n = 420,000). AID 1346378, 2018; in the data active means activity change below about -50%; inconclusive means mostly about -30% to -49%;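 further: -100% = wells without enzyme as full effect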
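PI4K2A activity was measured by ADP-Glo luminescence: enzyme (4 ug/mL stock) and phosphatidylinositol (1.2 mM stock) in Tris pH 7.5/MgCl2/EGTA/Triton X-100 buffer were reacted with ATP (300 microM stock) for one hour at ambient temperature.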
POLK inh: qHTS for Inhibitors of Polymerase Kappa; purified Pol kappa, fluorescent DNA synthesis assay, 10 min; Potency, µM (titrated, usually from 107 µM), inactives show at the top dose activity, negative = inhibition, usual class: inhibitors; actives 0.53% (n = 400,000); AID 588579, 2011; further: potency means the concentration at half of the fitted maximal effect; on the % scale 0 is the no-effect control and ±100 the full control effect
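Enzyme at 10 nM met test compounds for 15 min at room temperature. Substrate addition (50 nM final) began the reaction, which was monitored by fluorescence at 0 and 10 min.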
POLB inh: qHTS Assay for Inhibitors of DNA Polymerase Beta. Potency, µM (doses to about 114 µM), inactives show at the highest dose activity change, negative = inhibition, actives largely listed as inhibitors. AID 485314, 2010. actives 1.3% (n = 340,000). Pol beta primer extension/strand displacement, fluorescence kinetic. P06746; further: potency means the concentration at half of the fitted maximal effect; on the % scale 0 is the no-effect control and ±100 the full control effect
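Curves were derived by four-parameter Hill fits of normalized qHTS data. The kinetic fluorescent primer-extension read was taken at 0 and 10 min after 50 nM substrate, following a 15 min room-temperature preincubation of 10 nM enzyme with compounds.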
Pol iota inh: qHTS for Inhibitors of Polymerase Iota; Pol iota fluorescent replication assay, 10 min; Potency, µM (highest dose often 115 µM), without a hit: at the top dose activity, negative = inhibition, actives largely listed as inhibitors; actives 1% (n = 390,000); further: potency means the concentration at half of the fitted maximal effect
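Fluorescent replication assay read twice, at 0 min and 10 min after adding 50 nM (final) substrate. Enzyme (10 nM) and compounds were first incubated 15 min at room temperature; enzyme-free buffer wells were negative controls.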
Pol eta inh: qHTS for Inhibitors of Polymerase Eta | DNA polymerase eta (Homo sapiens), Q9Y253 | recombinant Pol eta, fluorescent DNA replication assay | Potency, µM (series often up to 114 µM), for the others: at the highest dose activity change, negative = inhibition, hits mostly inhibitors | actives 1.2% (n = 390,000) | AID 588591, 2011; further: potency means the concentration at half of the fitted maximal effect; on the % scale 0 is the no-effect control and ±100 the full control effect
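Pol eta at 10 nM preincubated with compounds 15 min at room temperature; reaction started with fluorescent substrate (50 nM final) and read kinetically at 0 and 10 min.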
PI5P4Ka inh: qHTS for Inhibitors of phosphatidylinositol 5-phosphate 4-kinase (PI5P4K) | Phosphatidylinositol 5-phosphate 4-kinase type-2 alpha (Homo sapiens), P48426 | max response, % | actives 1.2% (n = 330,000) | PI5P4Kalpha enzyme, ADP-Glo luminescence, 60 min; stronger effect = lower value; active means max response of -50% or lower; inconclusive means between -30% and -50%; inactive means -30% or higher; further: value at the top dose of about 77 µM; on the % scale 0 is the no-effect control and ±100 the full control effect
Target sequence (P48426 whole entry, looked up): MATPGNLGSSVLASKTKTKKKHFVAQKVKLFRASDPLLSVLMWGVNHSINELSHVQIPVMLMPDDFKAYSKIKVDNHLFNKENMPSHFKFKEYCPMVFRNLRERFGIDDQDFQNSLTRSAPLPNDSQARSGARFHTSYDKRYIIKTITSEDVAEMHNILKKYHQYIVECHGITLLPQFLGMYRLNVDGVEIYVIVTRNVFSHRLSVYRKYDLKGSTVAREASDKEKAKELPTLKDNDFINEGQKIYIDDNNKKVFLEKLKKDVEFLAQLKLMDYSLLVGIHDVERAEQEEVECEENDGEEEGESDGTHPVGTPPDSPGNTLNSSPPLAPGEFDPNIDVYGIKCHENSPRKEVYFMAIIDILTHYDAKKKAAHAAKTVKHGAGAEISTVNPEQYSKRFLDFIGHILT
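Compounds were pin-transferred onto PI5P4Kalpha and substrate in HEPES pH 7.4 buffer with EGTA, CHAPS and 5% DMSO. ATP (5 microM final) started the reaction, which ran 60 minutes at room temperature before ADP-Glo detection.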
Numbers without * were called inactive; ? = inconclusive; . = not tested or not shown; ! = not active in a repeat; [ ] = another dose, or the depositor's remark. This is a sample that favours compounds with a hit; in the whole collection about 2.8% have one here. Unless noted, the call rests on the fitted dose curve; in most records, active means well fitted inhibition curve with a large enough effect; inconclusive means small, poorly fitted or top-dose-only effect, or another doubt; inactive means no such curve, though single readings can be large or run the other way.

SMILES	PI4K2A inh	POLK inh	POLB inh	Pol iota inh	Pol eta inh	PI5P4Ka inh
COc1ccc(-c2nc(CNS(=O)(=O)c3cccc(F)c3)cs2)cc1	3.4	-15.0%	-0.3%	16.2%	.	.
N#Cc1ccc2c(=O)n(-c3ccccc3)sc2c1	-3.6	.	.	.	-8.6%	-85.1*
O=C(O)COc1ccccc1/C=C1\SC(=Nc2ccc(F)cc2)N(c2ccc(F)cc2)C1=O	-0.6	5.2%	-5.1%	15.0%	56.2µM*	-14.7
Cc1cc(Nc2ccccc2Cl)n2nc(-c3ccco3)nc2n1	-0.6	0.2%[60.1 µM]	5.8%	14.4%	7.2%	.
Nc1ccc(C(=O)O)cc1	-2.4	13.6%	.	35.4%	-12.8%	3.8
O=C(CSCc1cccc(Br)c1)N=Nc1c(O)[nH]c2ccccc12	3.5	-13.2%	3.5%	22.9%	0.1%	-0.2
CCOC(=O)c1noc2ncnc(N3CCN(c4cccc(Cl)c4)CC3)c12	8.1	0.0%	-29.2%	8.9%	-13.1%	.
CCOC(=O)C(=O)CCc1ccccc1	-2.5	.	.	.	.	.
Fc1cccc2sc(Nc3nnc(-c4ccco4)o3)nc12	-23.0	-27.9%	17.8µM*	?	?	-19.4
CCCC[C@@H]1CCCO[C@@](C(=O)NCc2ccccc2)(C(F)(F)F)C1	.	0.8%	.	-19.8%	.	.
COc1ccc(-c2nc(SCC(=O)N3CCC(C)CC3)n[nH]2)cc1	6.0	2.3%[60.1 µM]	-5.2%	-0.6%	11.5%	.
O=C(O)CN1C(=O)c2ccc(Oc3cccc4c3C(=O)N(CC(=O)O)C4=O)cc2C1=O	-4.8	-7.5%	-23.4%	16.9%	79.4µM*	.
CCOCCOC(=O)/C=C/c1ccc(OC)cc1	0.0	.	.	.	.	.
O=C(Nc1ccc(Cl)c(Cl)c1)c1cccc2c1-c1ccccc1C2=O	4.2	.	.	.	.	.
O=c1c2ccccc2nc(/C=C/c2cccnc2)n1CCc1ccccc1	-8.7	-22.4%	17.2%	7.94µM*	?	-5.0
O=C(Nc1nc(-c2ccccn2)cs1)c1ccco1	4.3	-20.9%	?	-0.2%	?	?
COc1ccc2[nH]c(C(=O)O)c(CCN3C(=O)c4ccc(C(=O)O)cc4C3=O)c2c1	1.0	-0.8%	30.8%	90.1%	-14.7%	-60.3*
Cc1ccc(N2CC(C(=O)Nc3ccc(S(=O)(=O)NCC4CCCO4)cc3)CC2=O)cc1 (stereo not drawn)	-2.3	-5.9%	56.2µM*	?	-11.2%	1.4
Nc1ccc(/C=C/c2ccc3cccnc3c2)cc1	.	-1.2%	.	-18.9%	.	.
O=C(CSc1nnc(CCc2ccccc2)n1-c1ccc(Cl)cc1)c1ccccc1	-1.1	-2.6%	7.6%	6.4%	-10.5%	-50.1*
Cc1cc(C)cc(NC(=O)CSc2oc(-c3cccs3)nc2S(=O)(=O)c2ccccc2)c1	-3.0	-7.0%	-0.8%	-2.9%	-16.3%	.
CC(C)CCN(C)C1CCN(C(=O)Nc2ccccc2)CC1	-4.8	.	.	.	.	.
Cc1ccc(/C=C2\SC(=S)N(C(Cc3ccccc3)C(=O)O)C2=O)cc1 (stereo not drawn)	1.5	-2.4%	89.1µM*	10.8%	79.4µM*	11.2
CC(C)n1c(SCC(=O)Nc2nncs2)nnc1-c1ccco1	-2.6	79.4µM*	20µM*	15.8µM*	7.94µM*	-74.2*
CN(C)S(=O)(=O)c1ccc(C(=O)OCC(=O)NCc2ccco2)cc1	-4.2	-9.9%	89.1µM*	39.7%	-0.9%	-11.0
SMILES	PI4K2A inh	POLK inh	POLB inh	Pol iota inh	Pol eta inh	PI5P4Ka inh
CCc1ccc2oc(-c3ccc(C)c(NC(=O)COc4ccc(Cl)cc4)c3)nc2c1	.	-12.0%	.	-4.4%	.	.
Cn1c(CSCc2ccccc2)nnc1SCC(=O)Nc1ccc(C(=O)O)cc1	-4.8	-18.0%	18.5%	2.6%	-6.1%	-73.0*
CN(C)S(=O)(=O)c1cccc(-c2nn(-c3ccccc3)cc2/C=C2\SC(=S)NC2=O)c1	-6.8	?	20µM*	?	14.1µM*	-85.6*
Oc1ccccc1Oc1c(F)c(F)nc(N2CCCC2)c1F	1.0	-7.5%[60.1 µM]	44.7µM*	?	-20.7%	-15.7
CCC(=O)N(CCC(c1ccc(C)cc1)c1ccco1)Cc1ccco1 (stereo not drawn)	-7.5	?	25.1µM*	44.7µM*	?	-29.4
CCS(=O)(=O)c1ccc2oc(Nc3cc(C)cc(C)c3)nc2c1	-1.5	-9.4%	?	26.4%	-25.9%	.
O=C(CSc1nc2c(oc3ccccc32)c(=O)[nH]1)Nc1cccc(Cl)c1	-0.6	-34.1%	70.8µM*	?	-12.7%	.
CCOc1cccc(/C(O)=C2/C(=O)C(=O)N(CCOC)C2c2ccco2)c1 (stereo not drawn)	-7.5	-11.6%	79.4µM*	?	?	-0.5
Cc1cccc(N2CCN(C(=O)Cn3sc4nc(C)cc(C)c4c3=O)CC2C)c1 (stereo not drawn)	-4.5	-3.0%	-0.2%	41.9%	-11.6%	-55.3*
Nc1nc(SCC(=O)NCc2ccco2)[nH]c(=O)c1-c1ccccc1	-0.6	0.2%	1.5%	-39.2%	-3.7%	.
Cc1ccc(NC(=O)C2CCCN(C(=O)c3cnn(-c4ccc(F)cc4)c3-n3cccc3)C2)c(Cl)c1 (stereo not drawn)	-5.3	-3.4%	-3.8%	29.1%	-17.5%	.
Cn1cnnc1SCC(=O)Nc1nc(-c2ccccc2)cs1	5.1	-5.5%	15.8µM*	38.2%	-9.6%	1.7
O=Nc1c(-c2c(O)[nH]c3cc(Br)ccc23)[nH]c2ccccc12	-17.1	-3.9%[60.1 µM]	6.1%	46.6%	?	-75.1*
Cc1cccc(N2C(=O)CSC2c2cccnc2)c1 (stereo not drawn)	-1.7	-9.1%	100µM*	1.3%	-0.3%	.
NS(=O)(=O)c1ccc(CCNC(=O)c2ccc3nc(Cc4ccccc4)oc3c2)cc1	-3.8	-5.9%[60.1 µM]	27.7%	17.6%	-16.2%	.
COC(=O)CCC(=O)OC1(C)C(=O)C2=CN(Cc3ccc(OC)cc3)C(c3ccc(OC)cc3)=CC2=C(Br)C1=O (stereo not drawn)	-9.4	-12.4%	.	81.3%	-6.0%	-12.6
O=c1[nH]sc2ccccc12	-0.7	0.0%	0.2%	25.1µM*	-1.8%	-92.7*
COCCN(CCOC)c1ncnc2c1c(-c1ccccc1)cn2-c1ccc(C)c(Cl)c1	2.1	-12.5%[60.1 µM]	2.8%	-7.1%	-19.1%	.
CCn1c2ccccc2c2cc(/C=N/NC(=O)c3ccncc3)ccc21	-21.9	-28.9%	15.8µM*	73.6%	?	-10.1
CCN1C(=O)[C@H]2[C@H]3[C@H](O)[C@H](O)CC(=O)[C@@H]3CC[C@H]2C1=O	.	-5.1%	.	0.7%	.	.
COc1ccc(-c2nc3cnc(N4CCN(C)CC4)nc3n(Cc3ccc(F)cc3)c2=O)cc1	.	4.4%[60.1 µM]	.	.	.	.

Screening results: PubChem, National Center for Advancing Translational Sciences (NCATS)
